KB-V1 MDR tox: KB-V1 MDR subline cytotoxicity; KB-V1 MDR cells viability, CellTiter-Glo, 72 h; Potency, µM (top dose mostly 46.1 µM), actives largely listed as cytotoxic; 3.4% of 400,000 active; also: % is scaled to controls: 0 for no effect and ±100 for the full control effect; nearly all actives have a fitted effect of over 60% in size
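Cytotoxicity toward P-gp-expressing KB-V1 cells was determined as loss of CellTiter-Glo luminescence after 72 h at 37 degrees C. Compounds were tested in quantitative HTS format across a concentration range, with curves fitted to normalized data.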
HT1080 IDH1KD tx: toxicity to HT-1080 IDH1 knockdown cells (counter line); HT-1080 IDH1 knockdown viability, ATP luminescence, 48 h; Potency, µM (top dose mostly 46.1 µM), for the others: at the highest dose activity, negative = toxicity, actives largely listed as cytotoxic; 2% of 360,000 active; AID 686971;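 also: 0% = DMSO wells and -100% = cell-free medium wells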
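After a 2 h attachment period, IDH1KD HT-1080 cells took pin-transferred compound for 48 h at 37 °C; ATP-based luminescence after 10 min room-temperature reagent incubation reported viability.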
HepG2 tox: HepG2 cytotoxicity, counter-screen for TGF-b inhibitors; HepG2 CAGA-GFP viability, ATP luminescence, 18 h; Potency, µM (doses to about 46.1 µM), inactives show at the highest dose activity change, negative = cytotoxicity, hits mostly cytotoxic; 0.76% of 410,000 active; AID 588856
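HepG2 CAGA-GFP cells (1000/well, DMEM with 1% FBS) received compound, then TGF-beta at 500 pg/mL final, and were incubated 18 hours at 37 degrees C. Viability was read by CellTiter-Glo luminescence. Media-only wells were set as complete cell-killing and DMSO as no toxicity.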
HT1080-NT tox: kills 2HG-producing HT-1080-NT fibrosarcoma cells. 1.6% of 360,000 active. AID 686970. HT-1080-NT fibrosarcoma viability, CellTiter-Glo ATP luminescence, 48 h. Potency, µM (series often up to 46.1 µM), inactives show top-dose activity, negative = less viability, hits mostly cytotoxic;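 also: NT is the 2HG producing partner of a matched IDH1 knockdown line; 0% = DMSO-treated cells and -100% = media-only wells without cells; nearly all actives have a fitted effect of over 55% in size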
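Toxicity toward the 2HG-producing NT line was scored as %Activity, normalised to DMSO and no-cell wells, from CellTiter-Glo luminescence after 48 hours' treatment.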
KB-3-1 tox: kills parental KB-3-1 adenocarcinoma cells | KB-3-1 viability, CellTiter-Glo ATP luminescence, 72 h | Potency, µM (highest dose often 46.1 µM), usual class: cytotoxic | 1.4% of 400,000 active | AID 1347075; also: % is scaled to controls: 0 for no effect and ±100 for the full control effect; nearly all actives have a fitted effect of over 60% in size
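72 h, 37 °C compound treatment of KB-3-1 parental cells; CellTiter-Glo added, 10 min, luminescence read. Data corrected against DMSO-only plates and normalized before curve fitting.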
TGFb inhibitor: inhibitors of TGF-b signaling; HepG2 CAGA-GFP TGF-b/SMAD3 reporter, GFP fluorescence, 18 h; TGF-beta stimulated, 500 pg/mL final; Potency, µM (highest dose often 46.1 µM), inactives show at the top dose activity, negative = inhibition, actives largely listed as inhibitors; 1.2% of 410,000 active; also: % is scaled to controls: 0 for no effect and ±100 for the full control effect; nearly all actives have a fitted effect of over 65% in size
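HEPG2 CAGA-GFP reporter cells (1000/well, DMEM with 1% FBS) received compounds, then recombinant TGF-beta at 500 pg/mL final for 18 hours at 37 degrees C. Per-cell GFP summed per well was normalised to unstimulated and stimulated DMSO controls before curve fitting.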
Active calls of the source: *; ! = not confirmed by another sample; [ ] = remark or other dose. An excerpt weighted towards active compounds, which were near 6.6% of everything screened. Calls follow the shape of the dose curve; as a rule, active = well fitted curve in the direction sought with a large enough effect; inconclusive = small, poorly fitted or top-dose-only effect, or another doubt; inactive = no such curve, though single readings can be large; an effect the other way counts as inactive or inconclusive. Potency is read from the fitted curve at half-maximal effect.

`Cc1nc2c(O)c3c(c(O)c2nc1C)C1C=CC3CC1` gave KB-V1 MDR tox inconclusive, HT1080 IDH1KD tx 16µM*, HepG2 tox -106%, HT1080-NT tox inconclusive, KB-3-1 tox inactive and TGFb inhibitor inconclusive.
For C[C@@H]1[C@H](c2ccccc2)OCCS(=O)(=O)N1Cc1ccc(Cl)cc1 the results were KB-V1 MDR tox 12µM*, HepG2 tox 0%, KB-3-1 tox 16µM* and TGFb inhibitor inconclusive.
`O=C(CCCCn1c(=O)c2ccccc2n(Cc2ccc(F)cc2)c1=O)NCc1ccco1` gave KB-V1 MDR tox 5.8µM*, HT1080 IDH1KD tx -15%[9.24 µM], HepG2 tox 1%, HT1080-NT tox 18µM*, KB-3-1 tox 12µM* and TGFb inhibitor -1%.
Screening Cc1ccc(NC(=O)CN(C)S(=O)(=O)c2ccc3c(c2)n(C)c(=O)c(=O)n3C)cc1C returned KB-V1 MDR tox inactive, HepG2 tox 3%, KB-3-1 tox inactive and TGFb inhibitor 0%.
Screening COc1ccc(OC)c(NC(=O)CN2C(=O)COc3ccc(S(=O)(=O)NC4CCCC4)cc32)c1 returned HepG2 tox -2% and TGFb inhibitor -26%.
For Cc1ccc(S(=O)(=O)n2cnc3ccccc32)cc1 the results were KB-V1 MDR tox inconclusive, HT1080 IDH1KD tx -5%, HepG2 tox -37%, HT1080-NT tox 4%, KB-3-1 tox inactive and TGFb inhibitor -7%.
For CCCCCc1ccc(C2=NNC(=O)CC2)cc1 the results were KB-V1 MDR tox inactive, HT1080 IDH1KD tx -4%, HepG2 tox -14%, HT1080-NT tox -2%, KB-3-1 tox inconclusive and TGFb inhibitor -8%.
Screening COc1ccc(CCNC(=O)C2CCC(=O)N2Cc2ccccc2Cl)cc1OC (configuration not stated) returned KB-V1 MDR tox inactive, HT1080 IDH1KD tx -1%, HepG2 tox -1%, HT1080-NT tox 10%, KB-3-1 tox inactive and TGFb inhibitor -8%.
`Cc1cccc(N2CCN(C(=O)C3CCN(S(=O)(=O)c4cccs4)CC3)CC2)c1C` gave KB-V1 MDR tox inactive, HepG2 tox 3%, KB-3-1 tox inactive and TGFb inhibitor inconclusive.
Cc1c(C(=O)Nc2cccc(C(F)(F)F)c2)oc2ccc3c(c12)C(=O)CC(C)(C)O3 was read as KB-V1 MDR tox inconclusive, HepG2 tox -32%, KB-3-1 tox inactive and TGFb inhibitor 0%.
`CCc1nc(SCC(=O)N2c3ccccc3Sc3ccccc32)c2ccccc2n1` gave KB-V1 MDR tox 8.2µM*, HT1080 IDH1KD tx 9%, HepG2 tox -10%, HT1080-NT tox 2%, KB-3-1 tox inactive and TGFb inhibitor 1%.
O=S1(=O)c2ccc(Br)cc2OC(COCc2ccccc2)CN1Cc1ccccc1 (configuration not stated) was read as KB-V1 MDR tox inconclusive, HT1080 IDH1KD tx 12%, HepG2 tox -3%, HT1080-NT tox 2%, KB-3-1 tox inactive and TGFb inhibitor -19%.
Cc1cc(C)c2nc3nc(C)c(C)cc3c(N)c2c1 was read as KB-V1 MDR tox inactive, HT1080 IDH1KD tx 13µM*, HepG2 tox 0%, HT1080-NT tox inconclusive, KB-3-1 tox inactive and TGFb inhibitor inconclusive.
O=c1[nH]nc(-c2ccc([N+](=O)[O-])o2)c(=O)[nH]1 was read as KB-V1 MDR tox inactive, HT1080 IDH1KD tx -6%, HepG2 tox 5%, HT1080-NT tox 4%, KB-3-1 tox inconclusive and TGFb inhibitor 9%.
Screening O=C(COc1cccc(Cl)c1)N1CCC(c2nc3ccccc3s2)CC1 returned KB-V1 MDR tox inactive, HepG2 tox -16%, KB-3-1 tox inactive and TGFb inhibitor inconclusive.
`C=Cc1ccc(CSc2nc(-c3ccc(OC)cc3)nc3c2Cc2c(CO)cnc(C)c2O3)cc1` gave KB-V1 MDR tox inactive, HepG2 tox 4%, KB-3-1 tox inactive and TGFb inhibitor -6%.
`Cc1nonc1OCCNC(=O)C12CC3CC(CC(C3)C1)C2` gave KB-V1 MDR tox 23µM*, HT1080 IDH1KD tx -8%, HepG2 tox -23%, HT1080-NT tox -4%, KB-3-1 tox inactive and TGFb inhibitor 5%.
For CCc1sc(Nc2ccc(C)cc2Br)nc1-c1cc2cccc(OC)c2oc1=O the results were KB-V1 MDR tox inactive, HepG2 tox -2%, KB-3-1 tox inactive and TGFb inhibitor 1%.
For Clc1ccc(OCCN2CCCCC2)c(Cl)c1 the results were KB-V1 MDR tox inactive, HT1080 IDH1KD tx inconclusive, HepG2 tox -10%, HT1080-NT tox -4%, KB-3-1 tox inactive and TGFb inhibitor -10%.
`COc1ccc(CNC(=O)C(=O)NCCC2CCCCN2S(=O)(=O)c2ccccc2)cc1` (configuration not stated) gave KB-V1 MDR tox inactive, HT1080 IDH1KD tx -7%, HepG2 tox 0%, HT1080-NT tox -4%, KB-3-1 tox inactive and TGFb inhibitor -8%.
`S=c1[nH]c2ccc(Cl)cc2[nH]1` gave KB-V1 MDR tox 18µM*, HT1080 IDH1KD tx 2%, HepG2 tox 10%, HT1080-NT tox -2%, KB-3-1 tox inactive and TGFb inhibitor 1%.
Screening COc1cccc(NC(=O)Cn2nnc(-c3nc(-c4ccccc4)no3)c2N)c1 returned HepG2 tox -27% and TGFb inhibitor inconclusive.
Fc1ccccc1N1CCN(c2ncnc3onc(-c4cccc(Cl)c4)c23)CC1 was read as KB-V1 MDR tox inconclusive, HepG2 tox 0%, KB-3-1 tox inconclusive and TGFb inhibitor inconclusive.
Screening CCOC(=O)c1c(-c2ccc(C)s2)csc1NC(=O)c1cccs1 returned KB-V1 MDR tox inactive, HT1080 IDH1KD tx 5%, HepG2 tox -22%, HT1080-NT tox 0%, KB-3-1 tox inactive and TGFb inhibitor 0%.
For CC1Cc2ccccc2N1C(=O)CSc1nnc(CNc2ccccc2)o1 (configuration not stated) the results were KB-V1 MDR tox 16µM*, HT1080 IDH1KD tx -11%, HepG2 tox -19%, HT1080-NT tox 7%, KB-3-1 tox inconclusive and TGFb inhibitor 22%.
CC(C)COC(=O)c1cccc2c1-c1ccccc1/C2=N\O was read as KB-V1 MDR tox inactive, HT1080 IDH1KD tx inconclusive, HepG2 tox -100%, HT1080-NT tox inconclusive, KB-3-1 tox inactive and TGFb inhibitor 14µM*.
Screening COc1ccc(C2Nc3ccccc3-n3c(-c4ccccc4)c4c(=O)n(C)c(=O)n(C)c4c32)cc1 (configuration not stated) returned KB-V1 MDR tox inconclusive, HepG2 tox -40%, KB-3-1 tox inconclusive and TGFb inhibitor -5%.

Screening results from PubChem.
